Laboratory results taken from PubChem BioAssay (NCI).
This is part of a sample that, as a whole, favours compounds with a hit. Of some 79,000 tested, about 15% had one in any assay. Unmarked numbers belong to inactive results. The source made the active and inactive calls. No stated cut-off is given here; in the data, active means growth inhibition above about 70%; inactive means the rest.

Assay: NCI Yeast Anticancer Drug Screen. Data for the mec2-1 strain (AID 157)
Details: S. cerevisiae mec2-1 strain, at 50.0 µM, stronger effect = higher value
Method in brief: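 Compounds were applied to mec2-1 yeast cells. Their growth was then compared with that of vehicle-treated cultures to give growth inhibition.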

Row | SMILES | growth inhibition
1 | CC(=N/NC(=S)NCCN1CCCC1)/C(C)=N\NC(=S)NCCN1CCCC1 | 4.95%
2 | CN(CCN(C)C(=O)CCn1cc(F)c(=O)[nH]c1=O)C(=O)CCn1cc(F)c(=O)[nH]c1=O | 18.2%
3 | COC(=O)c1ccccc1NC(=O)C(=O)NNC(=O)c1ccncc1 | -3%
4 | O=C(c1ccccc1)c1ccccc1O | -10.7%
5 | COC(=O)C1=C(O)c2cc(-c3ccccc3)c(-c3ccccc3)c(C#N)c2NC(=O)C1 | 23.9%
6 | COc1cc(/C=C/Cc2cc3c(cc2OCCO)OCO3)cc(OC)c1OC | 0.3%
7 | CCCCCCCc1ccc(N=Cc2ccc(OCCC)cc2)cc1 | 99.3% (active)
8 | C/C(CC(=O)Nc1ccc(C)cc1C)=N/N=C(N)N | -17.2%
9 | CCN(CC)CCOC1(Cc2ccccn2)CCCCC1 | 15.2%
10 | COC(=O)c1ccc2c(c1)nnn2C(C)=O | -12.7%
11 | c1ccc2c(c1)cnc1cc3c(cc12)ncc1ccccc13 | 19.9%
12 | CCOC(=O)c1ccc(NC(=O)Nc2ccc(OC)c([N+](=O)[O-])c2)cc1 | -3.6%
13 | COc1cc(C2(C)SCCCS2)cc(OC)c1OC | -8.1%
14 | COc1ccccc1/C=C(\S)C(=O)O | -6.9%
15 | COC(=O)c1cc(C)c(C(=O)O)c(C)c1 | 22.5%
16 | O=C(NO)c1c(F)c(F)c(C(=O)NO)c(F)c1F | 7.05%
17 | CNn1c(-c2ccc(C)cc2)n[nH]c1=O | 0.25%
18 | CCc1ccc(-c2c(-c3ccccc3)c(-c3ccccc3)c(-c3ccccc3)c(-c3ccccc3)c2-c2ccccc2)cc1 | 6.3%
19 | CC(c1ccccc1)C1OCCO1 (stereo not given) | -27.4%
20 | Cc1cc(N(CCOS(C)(=O)=O)CCOS(C)(=O)=O)ccc1C=Nc1ccc(C(=O)O)c(O)c1 | 86.8% (active)

Row | SMILES | growth inhibition
21 | Nc1ncnc2c1ncn2C1OC(CSCc2ccc(Cl)cc2)C(O)C1O (stereo not given) | 10.8%
22 | C[S+](C)c1ccc(Cl)cc1 | -6.65%
23 | N=S(c1ccccc1)c1ccccc1[N+](=O)[O-] (stereo not given) | -6.65%
24 | CC(=O)Nc1ccc(S(=O)(=O)CCS(=O)(=O)c2ccc(NC(C)=O)cc2)cc1 | 4.7%
25 | CCCCCCCCCCCCCCCCOc1ccccn1 | -20.6%
26 | COc1ccc2ccc3c(OC(C)=O)ccc(CCN(C)C(C)=O)c3c2c1OC(C)=O | 25.9%
27 | COc1ccc2c(c1)C1(C)CCCC(C)(CO)C1CC2 (stereo not given) | -0.3%
28 | CSc1c2c(c(C)c3c1[nH]c1ccccc13)C=NCC2 | 13.8%
29 | Brc1cn2[n+](c1)[B-]n1cc(Br)c[n+]1[B-]2 | -4.6%
30 | COc1ccc(NC(=O)/C(Cc2nc3ccccc3[nH]c2=O)=N\O)c(OC)c1 | -9.4%
31 | O=C(NC1CCC(CC2CCCCC2)CC1)c1ccccc1 (stereo not given) | 0.7%
32 | CCCOc1nc(N)c2cnn(C3CCCCO3)c2n1 (stereo not given) | -25.5%
33 | C=CCc1ccc(OC(=O)Nc2cccc(OC)c2)c(OC)c1 | 86.8% (active)
34 | CCCCCCC(=O)N1CC(C)OC(C)C1 (stereo not given) | -6.4%
35 | BrC1CC2CC1C1C2CC2OC21 (stereo not given) | -12.7%
36 | Cc1cc(NC(=O)C(=O)CC(=O)c2ccc(Cl)s2)no1 | 4.95%
37 | O=[N+]([O-])c1ccc(-c2ccc([N+](=O)[O-])cc2)cc1 | -0.95%
38 | COC(=O)c1ccccc1C1CN=NC12Cc1c(ccc3c1CCC3)C2=O (stereo not given) | -5.95%
39 | CNC(=O)CN(CC(=O)NC)C(=O)NC | 7.3%
40 | CN/C=C(/c1ccc(OC)cc1)C(O)c1ccc(OC)c(OC)c1 (stereo not given) | -16.2%
